By inhibition is commonly meant the relative decrease from the control value, in per cent.

Here are results for six compounds from ChEMBL document CHEMBL1961873, “Compounds: GSK PKIS; Assays: Nanosyn kinase panel” (2012).

Experiment [1] deals with High affinity nerve growth factor receptor (Homo sapiens) (UniProt P04629). To be noted: at 1 µM.
Experiment [2] has as its target BDNF/NT-3 growth factors receptor (Homo sapiens) (UniProt Q16620). Conditions: at 0.1 µM.
Experiment [3] shares this target. To be noted: at 1 µM.
Experiment [4] concerns the target NT-3 growth factor receptor (Homo sapiens) (UniProt Q16288). To be noted: at 0.1 µM.
Experiment [5] has the same target. To be noted: at 1 µM.
Experiment [6] deals with T1, Tyrosine-protein kinase TXK (Homo sapiens) (UniProt P42681).
T1 sequence (whole entry): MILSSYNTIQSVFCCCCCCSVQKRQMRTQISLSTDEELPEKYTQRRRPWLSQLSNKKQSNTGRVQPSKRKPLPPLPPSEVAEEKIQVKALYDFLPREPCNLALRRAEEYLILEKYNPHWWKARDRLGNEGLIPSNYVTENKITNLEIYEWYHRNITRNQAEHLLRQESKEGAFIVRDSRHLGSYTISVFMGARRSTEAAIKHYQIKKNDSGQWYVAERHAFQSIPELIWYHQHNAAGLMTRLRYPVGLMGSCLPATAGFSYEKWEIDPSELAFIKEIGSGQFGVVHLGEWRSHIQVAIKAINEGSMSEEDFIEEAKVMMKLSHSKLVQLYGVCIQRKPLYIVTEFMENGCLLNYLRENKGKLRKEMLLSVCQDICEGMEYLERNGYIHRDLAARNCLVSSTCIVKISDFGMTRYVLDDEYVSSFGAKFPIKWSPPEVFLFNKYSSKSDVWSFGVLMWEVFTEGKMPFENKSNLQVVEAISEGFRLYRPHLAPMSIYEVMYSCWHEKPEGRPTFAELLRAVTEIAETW
To be noted: at 0.1 µM.

Experiment [7] addresses T1, Tyrosine-protein kinase TXK (Homo sapiens). Conditions: at 1 µM.
Experiment [8] deals with Non-receptor tyrosine-protein kinase TYK2 (Homo sapiens) (UniProt P29597). Conditions: at 0.1 µM.
Experiment [9] has as its target T2, Dual specificity protein kinase TTK (Homo sapiens) (UniProt P33981).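 Note: reported figures are mean TTK inhibition at 1 µM.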
T2 sequence (whole entry): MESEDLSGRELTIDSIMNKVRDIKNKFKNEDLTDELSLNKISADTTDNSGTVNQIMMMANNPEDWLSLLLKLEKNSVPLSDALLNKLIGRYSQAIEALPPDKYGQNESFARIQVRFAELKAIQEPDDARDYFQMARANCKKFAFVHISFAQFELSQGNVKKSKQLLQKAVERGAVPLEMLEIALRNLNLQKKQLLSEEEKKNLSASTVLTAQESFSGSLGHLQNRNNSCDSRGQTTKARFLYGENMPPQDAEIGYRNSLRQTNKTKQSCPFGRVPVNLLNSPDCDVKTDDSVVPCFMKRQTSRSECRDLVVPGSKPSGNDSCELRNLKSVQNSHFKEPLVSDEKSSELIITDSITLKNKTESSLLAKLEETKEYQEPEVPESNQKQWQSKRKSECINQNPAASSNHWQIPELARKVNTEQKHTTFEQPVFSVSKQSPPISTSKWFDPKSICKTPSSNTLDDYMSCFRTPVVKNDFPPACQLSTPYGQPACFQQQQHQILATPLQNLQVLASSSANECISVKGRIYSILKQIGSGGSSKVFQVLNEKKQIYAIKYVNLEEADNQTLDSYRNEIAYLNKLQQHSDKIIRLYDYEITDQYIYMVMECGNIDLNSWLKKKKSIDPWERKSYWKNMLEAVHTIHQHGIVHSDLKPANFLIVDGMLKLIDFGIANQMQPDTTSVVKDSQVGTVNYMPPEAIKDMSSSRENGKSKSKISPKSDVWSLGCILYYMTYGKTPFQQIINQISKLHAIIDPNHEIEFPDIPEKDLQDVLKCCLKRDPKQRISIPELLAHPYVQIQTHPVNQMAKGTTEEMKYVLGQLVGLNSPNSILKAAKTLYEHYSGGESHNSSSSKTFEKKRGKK
To be noted: at 1 µM.

Experiment [10] deals with T3, Aurora kinase A (Homo sapiens) (UniProt O14965).
T3 sequence (whole entry): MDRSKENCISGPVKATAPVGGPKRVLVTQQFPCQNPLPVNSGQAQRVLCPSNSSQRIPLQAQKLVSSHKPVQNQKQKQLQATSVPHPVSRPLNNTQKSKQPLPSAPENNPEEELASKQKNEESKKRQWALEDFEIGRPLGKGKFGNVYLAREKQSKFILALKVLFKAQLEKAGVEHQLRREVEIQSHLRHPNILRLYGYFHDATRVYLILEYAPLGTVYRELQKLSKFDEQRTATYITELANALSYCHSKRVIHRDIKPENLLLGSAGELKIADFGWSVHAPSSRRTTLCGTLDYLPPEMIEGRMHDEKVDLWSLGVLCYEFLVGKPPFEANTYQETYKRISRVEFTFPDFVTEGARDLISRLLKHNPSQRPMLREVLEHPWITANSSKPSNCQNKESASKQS
Conditions: at 0.1 µM.

Experiment [11] addresses T3, Aurora kinase A (Homo sapiens). Conditions: at 1 µM.
For experiment [12], the target named is Aurora kinase B (Homo sapiens) (UniProt Q96GD4). To be noted: at 0.1 µM.
Experiment [13] has the same target. To be noted: at 1 µM.
The target in experiment [14] is T4, Aurora kinase C (Homo sapiens) (UniProt Q9UQB9).
T4 sequence (whole entry): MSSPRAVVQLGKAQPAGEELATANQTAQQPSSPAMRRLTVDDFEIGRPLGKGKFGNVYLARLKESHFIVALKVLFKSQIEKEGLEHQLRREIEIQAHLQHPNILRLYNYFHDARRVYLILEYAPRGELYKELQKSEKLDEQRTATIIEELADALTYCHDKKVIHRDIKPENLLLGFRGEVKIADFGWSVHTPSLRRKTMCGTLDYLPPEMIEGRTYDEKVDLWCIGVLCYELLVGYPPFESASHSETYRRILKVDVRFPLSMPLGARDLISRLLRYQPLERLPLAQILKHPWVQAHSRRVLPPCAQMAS
Conditions: at 0.1 µM.

Experiment [15] has as its target T4, Aurora kinase C (Homo sapiens). Conditions: at 1 µM.
Experiment [16] deals with Serine/threonine-protein kinase 10 (Homo sapiens) (UniProt O94804). To be noted: at 0.1 µM.
For experiment [17] the target is unchanged. To be noted: at 1 µM.
Experiment [18] concerns the target T5, Mitogen-activated protein kinase kinase kinase kinase 2 (Homo sapiens) (UniProt Q12851).
T5 sequence (whole entry): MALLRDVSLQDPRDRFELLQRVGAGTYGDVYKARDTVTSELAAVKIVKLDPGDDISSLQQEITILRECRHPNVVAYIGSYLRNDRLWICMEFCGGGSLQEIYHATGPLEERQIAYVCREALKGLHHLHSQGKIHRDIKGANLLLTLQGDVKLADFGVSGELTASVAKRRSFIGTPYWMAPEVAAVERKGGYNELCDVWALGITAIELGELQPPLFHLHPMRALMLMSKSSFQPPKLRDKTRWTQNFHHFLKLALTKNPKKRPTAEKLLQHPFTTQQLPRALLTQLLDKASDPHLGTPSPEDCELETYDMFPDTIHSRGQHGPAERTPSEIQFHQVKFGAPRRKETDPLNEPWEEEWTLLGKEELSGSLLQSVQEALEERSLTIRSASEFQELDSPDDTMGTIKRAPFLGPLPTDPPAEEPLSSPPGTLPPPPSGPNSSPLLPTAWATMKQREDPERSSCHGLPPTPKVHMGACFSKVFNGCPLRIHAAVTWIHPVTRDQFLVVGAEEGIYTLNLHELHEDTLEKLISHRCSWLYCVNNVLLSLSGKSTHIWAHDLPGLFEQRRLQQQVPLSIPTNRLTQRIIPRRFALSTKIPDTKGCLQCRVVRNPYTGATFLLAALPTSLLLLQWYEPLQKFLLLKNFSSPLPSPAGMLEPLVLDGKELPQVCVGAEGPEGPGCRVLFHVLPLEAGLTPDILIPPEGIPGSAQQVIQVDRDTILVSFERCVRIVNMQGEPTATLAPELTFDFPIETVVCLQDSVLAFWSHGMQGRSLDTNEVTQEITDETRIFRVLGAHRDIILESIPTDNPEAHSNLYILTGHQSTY
Conditions: at 0.1 µM.

The target of experiment [19] is T5, Mitogen-activated protein kinase kinase kinase kinase 2 (Homo sapiens). Conditions: at 1 µM.
Experiment [20] addresses Mitogen-activated protein kinase kinase kinase kinase 4 (Homo sapiens) (UniProt O95819). Conditions: at 0.1 µM.

Chain of Mitogen-activated protein kinase kinase kinase kinase 4 (Homo sapiens) (O95819 2-1239 limits assumed): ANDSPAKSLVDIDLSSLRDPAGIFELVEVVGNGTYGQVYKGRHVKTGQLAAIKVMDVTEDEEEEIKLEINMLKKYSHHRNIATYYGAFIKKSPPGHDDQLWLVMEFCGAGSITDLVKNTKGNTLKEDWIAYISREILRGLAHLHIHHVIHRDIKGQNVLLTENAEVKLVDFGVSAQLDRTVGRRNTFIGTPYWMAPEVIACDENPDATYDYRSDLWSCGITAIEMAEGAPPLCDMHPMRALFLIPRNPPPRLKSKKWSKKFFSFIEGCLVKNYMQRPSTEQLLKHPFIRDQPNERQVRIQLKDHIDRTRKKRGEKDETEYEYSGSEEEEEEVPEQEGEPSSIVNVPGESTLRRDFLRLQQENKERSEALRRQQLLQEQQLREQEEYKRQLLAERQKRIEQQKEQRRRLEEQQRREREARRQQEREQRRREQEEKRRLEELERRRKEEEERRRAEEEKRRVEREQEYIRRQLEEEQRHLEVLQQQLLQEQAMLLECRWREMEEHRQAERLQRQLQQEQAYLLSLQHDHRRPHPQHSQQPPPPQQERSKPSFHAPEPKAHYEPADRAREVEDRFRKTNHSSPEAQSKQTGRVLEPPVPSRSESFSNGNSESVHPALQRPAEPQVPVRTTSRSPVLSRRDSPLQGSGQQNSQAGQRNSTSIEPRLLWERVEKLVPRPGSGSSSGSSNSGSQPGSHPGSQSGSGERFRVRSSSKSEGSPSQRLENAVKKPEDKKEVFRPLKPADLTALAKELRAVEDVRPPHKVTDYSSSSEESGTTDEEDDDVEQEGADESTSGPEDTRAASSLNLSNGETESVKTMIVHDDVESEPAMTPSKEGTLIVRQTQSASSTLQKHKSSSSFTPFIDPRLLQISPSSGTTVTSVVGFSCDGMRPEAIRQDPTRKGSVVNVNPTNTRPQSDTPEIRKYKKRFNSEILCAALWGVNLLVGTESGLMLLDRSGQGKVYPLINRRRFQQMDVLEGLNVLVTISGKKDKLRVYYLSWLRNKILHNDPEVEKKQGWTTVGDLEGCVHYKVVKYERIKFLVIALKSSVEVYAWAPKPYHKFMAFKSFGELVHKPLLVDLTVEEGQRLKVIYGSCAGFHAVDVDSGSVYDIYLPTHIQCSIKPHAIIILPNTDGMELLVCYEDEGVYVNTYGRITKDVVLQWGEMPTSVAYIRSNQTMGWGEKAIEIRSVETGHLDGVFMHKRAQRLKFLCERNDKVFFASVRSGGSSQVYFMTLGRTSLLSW
Chain of High affinity nerve growth factor receptor (Homo sapiens) (P04629 33-796 limits assumed): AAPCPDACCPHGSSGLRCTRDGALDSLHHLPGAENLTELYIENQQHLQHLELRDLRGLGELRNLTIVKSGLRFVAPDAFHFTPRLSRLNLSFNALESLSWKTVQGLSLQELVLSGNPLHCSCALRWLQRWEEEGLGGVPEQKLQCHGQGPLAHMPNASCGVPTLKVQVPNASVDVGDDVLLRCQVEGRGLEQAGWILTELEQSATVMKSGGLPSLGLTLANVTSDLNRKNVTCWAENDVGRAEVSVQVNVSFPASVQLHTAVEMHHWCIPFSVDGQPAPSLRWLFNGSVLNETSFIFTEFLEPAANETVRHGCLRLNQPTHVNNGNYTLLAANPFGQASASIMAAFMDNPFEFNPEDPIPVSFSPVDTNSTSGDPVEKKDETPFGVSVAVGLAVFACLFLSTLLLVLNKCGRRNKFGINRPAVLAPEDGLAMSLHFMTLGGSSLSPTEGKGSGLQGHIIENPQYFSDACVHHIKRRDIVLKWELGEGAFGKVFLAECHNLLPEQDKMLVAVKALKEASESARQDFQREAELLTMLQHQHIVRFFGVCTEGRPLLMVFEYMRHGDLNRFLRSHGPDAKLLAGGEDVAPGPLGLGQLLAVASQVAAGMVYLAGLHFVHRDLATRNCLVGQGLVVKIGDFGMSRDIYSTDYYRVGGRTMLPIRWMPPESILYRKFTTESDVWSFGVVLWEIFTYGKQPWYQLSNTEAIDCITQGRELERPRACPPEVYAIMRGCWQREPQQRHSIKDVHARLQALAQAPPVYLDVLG
Chain of Aurora kinase B (Homo sapiens) (Q96GD4 whole entry): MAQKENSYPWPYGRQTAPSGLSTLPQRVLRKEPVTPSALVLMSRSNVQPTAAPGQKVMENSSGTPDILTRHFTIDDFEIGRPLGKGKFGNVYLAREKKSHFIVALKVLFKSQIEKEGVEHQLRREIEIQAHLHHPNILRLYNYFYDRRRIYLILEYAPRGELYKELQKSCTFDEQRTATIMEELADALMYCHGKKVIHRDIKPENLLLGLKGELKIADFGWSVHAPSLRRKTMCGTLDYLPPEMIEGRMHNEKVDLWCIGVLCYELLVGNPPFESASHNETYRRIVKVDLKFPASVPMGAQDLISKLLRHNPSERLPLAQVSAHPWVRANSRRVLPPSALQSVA
Chain of Non-receptor tyrosine-protein kinase TYK2 (Homo sapiens) (P29597 whole entry): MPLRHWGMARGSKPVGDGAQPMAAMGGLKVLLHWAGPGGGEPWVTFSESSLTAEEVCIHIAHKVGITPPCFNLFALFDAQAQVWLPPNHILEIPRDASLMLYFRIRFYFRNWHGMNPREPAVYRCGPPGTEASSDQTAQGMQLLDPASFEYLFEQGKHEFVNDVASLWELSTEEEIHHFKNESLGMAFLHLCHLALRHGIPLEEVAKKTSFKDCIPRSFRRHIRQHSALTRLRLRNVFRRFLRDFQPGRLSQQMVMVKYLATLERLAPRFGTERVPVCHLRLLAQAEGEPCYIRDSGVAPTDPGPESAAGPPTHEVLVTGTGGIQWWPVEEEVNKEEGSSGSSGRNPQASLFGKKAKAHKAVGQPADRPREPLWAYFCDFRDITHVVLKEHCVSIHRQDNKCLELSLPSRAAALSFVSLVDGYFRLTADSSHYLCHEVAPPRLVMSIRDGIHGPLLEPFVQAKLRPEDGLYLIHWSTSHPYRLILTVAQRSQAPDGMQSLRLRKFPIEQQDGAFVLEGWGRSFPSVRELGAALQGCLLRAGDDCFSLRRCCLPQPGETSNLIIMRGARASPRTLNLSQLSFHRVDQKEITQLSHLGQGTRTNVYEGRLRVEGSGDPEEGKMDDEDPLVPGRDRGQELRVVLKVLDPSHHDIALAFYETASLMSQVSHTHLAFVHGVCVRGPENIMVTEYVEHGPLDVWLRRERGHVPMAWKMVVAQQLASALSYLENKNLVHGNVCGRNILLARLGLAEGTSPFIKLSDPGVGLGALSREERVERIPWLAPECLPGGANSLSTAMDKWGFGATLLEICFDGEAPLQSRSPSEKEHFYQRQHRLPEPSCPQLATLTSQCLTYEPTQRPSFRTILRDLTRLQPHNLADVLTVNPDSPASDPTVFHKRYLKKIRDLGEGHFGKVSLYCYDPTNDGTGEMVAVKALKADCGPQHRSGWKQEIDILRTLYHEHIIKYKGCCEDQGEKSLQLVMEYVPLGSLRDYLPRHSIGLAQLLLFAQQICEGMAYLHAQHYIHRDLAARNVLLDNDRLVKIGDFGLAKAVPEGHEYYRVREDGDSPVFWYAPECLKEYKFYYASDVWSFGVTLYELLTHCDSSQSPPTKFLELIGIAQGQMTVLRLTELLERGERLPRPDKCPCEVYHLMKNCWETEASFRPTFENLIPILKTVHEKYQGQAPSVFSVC
Chain of BDNF/NT-3 growth factors receptor (Homo sapiens) (Q16620 32-822 limits assumed): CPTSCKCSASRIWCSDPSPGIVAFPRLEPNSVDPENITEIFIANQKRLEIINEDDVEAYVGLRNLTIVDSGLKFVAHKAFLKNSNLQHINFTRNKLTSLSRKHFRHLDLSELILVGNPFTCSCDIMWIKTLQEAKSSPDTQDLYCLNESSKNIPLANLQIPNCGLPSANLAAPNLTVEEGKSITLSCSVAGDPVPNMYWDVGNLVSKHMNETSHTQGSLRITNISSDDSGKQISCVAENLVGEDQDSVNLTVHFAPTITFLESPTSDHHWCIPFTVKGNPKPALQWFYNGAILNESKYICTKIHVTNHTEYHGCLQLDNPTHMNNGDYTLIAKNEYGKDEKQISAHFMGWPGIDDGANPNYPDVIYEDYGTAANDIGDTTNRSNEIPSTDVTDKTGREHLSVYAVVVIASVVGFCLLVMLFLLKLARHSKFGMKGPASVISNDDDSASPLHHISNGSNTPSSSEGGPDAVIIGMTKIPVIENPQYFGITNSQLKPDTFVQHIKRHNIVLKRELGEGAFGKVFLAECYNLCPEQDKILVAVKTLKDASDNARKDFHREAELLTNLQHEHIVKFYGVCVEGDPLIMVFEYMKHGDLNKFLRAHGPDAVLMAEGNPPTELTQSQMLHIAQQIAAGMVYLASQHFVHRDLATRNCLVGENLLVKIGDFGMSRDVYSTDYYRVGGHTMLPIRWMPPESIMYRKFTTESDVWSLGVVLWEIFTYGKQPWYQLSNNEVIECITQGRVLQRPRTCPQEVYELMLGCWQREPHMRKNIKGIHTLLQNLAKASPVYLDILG

Turning to `N#Cc1cccc(Nc2nccc(-c3cnn4ncccc34)n2)c1`, the inhibition in [1] was found to be 65.7%; in [2], 24.3%; in experiment [3] it was 75.3%; in experiment [4] it was 28.2%; in experiment [5], 87.5%; in experiment [6], 5.32%. Moreover, the inhibition was 24.4% in [7]; -4.17% in [8]; 35% in experiment [9]; 11.3% in experiment [10]; 74.5% in [11]; 19.3% in experiment [12]. In addition, the inhibition is 64% in [13]; 18.5% in experiment [14]; 96.7% in [15]; 5.05% in experiment [16]; 15.8% in experiment [17]; 11% in [18]. The inhibition came to 45.8% in experiment [19] and 19.3% in experiment [20].

Regarding `Cc1ccc2c(-c3ccnc(Nc4cccc(C(F)(F)F)c4)n3)c(-c3ccccc3)nn2n1`, the inhibition in experiment [1] came to 7.09%; in [2], 4.09%; in experiment [3], 5.15%; in experiment [4] it was 2.41%; in [5], 5.05%; in [6], 6.16%. Moreover, the inhibition in experiment [7] is 17.2%; in [8], -1.28%; in experiment [9], 10.6%; in experiment [10], 1.82%; in experiment [11], 6.06%; in experiment [12], 5.03%. Moreover, the inhibition in [13] was 7.6%; in [14], 3.89%; in experiment [15], 9.67%; in experiment [16] it was 8.49%; in [17], 11.5%; in experiment [18] it was -0.05%. Moreover, the results for the inhibition in experiment [19] and in experiment [20] were 9.38% and 7.07%, respectively.

As to `c1ccc(Nc2ncc(-c3ccccc3)o2)cc1`, the inhibition came to 6.98% in experiment [1]; 2.68% in [2]; 9.78% in experiment [3]; 4.23% in [4]; 8.89% in [5]; 2.01% in experiment [6]. For the same compound, the inhibition in [7] was 6.4%; in experiment [8], -2.68%; in experiment [9], 16.1%; in experiment [10], 2.24%; in experiment [11], 15.2%; in [12], 3.84%. Further, the inhibition came out at 10.3% in [13]; 0.81% in experiment [14]; 16% in experiment [15]; 3.84% in experiment [16]; 9.44% in [17]; 1.03% in [18]. For the same compound, the inhibition in [19] is 5.7%; in [20], 5.9%.

For the compound `COc1cccc(-n2ncc3c(N/N=C/c4ccc(C)cc4)ncnc32)c1`, the inhibition in experiment [1] worked out at 5.28%; in [2], 3.97%; in experiment [3] it was 5.08%; in experiment [4] it was 3.96%; in [5], 2.64%; in experiment [6], 7.7%. Also, the inhibition in [7] was 7.5%; in experiment [8], -1.37%; in experiment [9], 19.1%; in experiment [10], 3.98%; in [11] it was 11.8%; in experiment [12], 4.27%. For the same compound, the inhibition in experiment [13] was determined as 6.65%; in [14], 1.92%; in experiment [15], 4.66%; in [16] it was 5.12%; in experiment [17], 10.9%; in experiment [18] it was 0.91%. Moreover, the inhibition was 4.23% in experiment [19] and 4.74% in [20].

For the compound `Oc1cccc(-c2nc(-c3ccccc3)[nH]c2-c2ccncc2)c1`, the inhibition in experiment [1] was 5.31%; in [2], 3.82%; in experiment [3], 5.72%; in experiment [4] it was 4.99%; in experiment [5], 7.3%; in experiment [6] it was 3.28%. For the same compound, the inhibition in experiment [7] is 13.8%; in [8] it was -1.97%; in experiment [9], 12.4%; in [10] it was 2.96%; in experiment [11], 4.61%; in experiment [12] it was 3.38%. Further, the inhibition in experiment [13] is 8.4%; in experiment [14], 2.05%; in [15] it was -2.07%; in experiment [16], 4.37%; in [17] it was 16.6%; in experiment [18], 0.57%. Besides, the inhibition in experiment [19] was determined as 4.27%; in experiment [20], 4.05%.

Consider `c1ccc(Cc2nc3ccc(Nc4ncnc5ccccc45)cc3[nH]2)cc1`, for which the inhibition was 0.18% in experiment [1]; 2.44% in experiment [2]; 3.35% in experiment [3]; -0.16% in experiment [4]; 2.9% in experiment [5]; 2.03% in experiment [6]. Also, the inhibition was 4.47% in experiment [7]; -9.76% in [8]; 19% in experiment [9]; 2.6% in experiment [10]; 11.6% in experiment [11]; 5.89% in [12]. Further, the inhibition came out at 11% in [13]; 4.08% in experiment [14]; 7.02% in experiment [15]; 4.04% in experiment [16]; 8.14% in experiment [17]; 0.75% in experiment [18]. Further, the inhibition in experiment [19] was 6.22%; in experiment [20], 4.28%.
